Screening results: PubChem BioAssay, several laboratories
TIM10 inh: growth inhibitors of TIM10 yeast strain. S. cerevisiae TIM10 strain growth, BacTiter-Glo luminescence, 24 h. inhibition, % at 10 µM. actives 1.4% (n = 330,000). AID 463195;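 active = inhibition of 40% or more at the single tested concentration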;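 note: wild-type TIM10 isogenic control strain grown at permissive 25 °C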
SKKanGAS inh: inhibitors of SKKanGAS S. pyogenes growth in kanamycin (SK-promoter or general growth effect); BacTiter-Glo, 6 h; actives 1.3% (n = 300,000); inhibition, % at 7.5 µM;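 active = mean replicate score, as percent of positive control median, at least 50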;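 note: strain carries kanamycin resistance gene driven by streptokinase promoter and grows in 40 µg/ml kanamycin; loss of luminescence reflects streptokinase promoter inhibition or plain growth inhibition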
NLRP3 yeast inh: blocks the NALP3 inflammasome reconstituted in yeast. actives 0.39% (n = 330,000). AID 2825. Yeast reconstituted NLRP3/ASC/caspase-1, beta-gal luminescence, 24 h. inhibition, % at 10 µM;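 active = inhibition of 50% or more; inactive = inhibition below 50%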
tim23-1 inh: tim23-1 yeast growth inhibition; S. cerevisiae tim23-1 growth, BacTiter-Glo luminescence, 24 h; inhibition, % at 20 µM; actives 1.3% (n = 330,000); AID 463212;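 active = growth inhibition of the mutant yeast at or above 50%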;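 note: temperature-sensitive mutant grown at 25 °C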
PfHsp90 set2: inhibits growth of yeast expressing Plasmodium falciparum Hsp90. S. cerevisiae expressing PfHsp90, BacTiter-Glo ATP, 48 h; yeast lacking PDR1 and PDR3 efflux regulators. inhibition, % at 9.4 µM. actives 0.32% (n = 310,000);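 active = every replicate shows inhibition above about 80%, whatever the replicate mean, limit read from the data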
tim10-1 inh: tim10-1 yeast growth inhibition. S. cerevisiae tim10-1 ts strain growth, BacTiter-Glo, 24 h. inhibition, % at 20 µM. actives 2.2% (n = 330,000). AID 463190;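 active = inhibition of at least 40%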;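 note: mutant grown at 25 °C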
tim10-1 conf: confirmation of tim10-1 mutant yeast growth inhibitors; actives 56% (n = 7,400); shares compounds with tim10-1 inh; S. cerevisiae tim10-1 ts strain growth, BacTiter-Glo, 24 h; inhibition, % at 20 µM;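 active = inhibition of yeast growth at or above a set limit in either of two repeat tests at 20 µM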;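 note: tim10-1 mutant grown at permissive 25 °C to find synthetic lethal compounds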
Large screens that a line does not name were inactive (follow-up assays come after a bar, where shown). A selection: hits, their analogues and other compounds. The true share with any hit is near 4.6%.

CCOC(=O)C1CCN(C(=O)C2CCCN2S(=O)(=O)c2ccc(Cl)cc2)CC1 (stereo not drawn)	none
Cc1cc(/C=C2\Sc3ccccc3N2C)cc(C)[n+]1CC1CCCO1 (stereo not drawn)	tim10-1 inh 57.1 (no result: SKKanGAS inh) | tim10-1 conf inactive
Cc1ccc(CC(=O)O/N=C(\N)c2ccccn2)cc1	none
Cc1c(C(=O)N2CCc3ccccc3C2)sc2nc(-c3ccccc3)cn12	tim10-1 inh 51 | tim10-1 conf 35
Cc1cc(C)cc(OCC(=O)N2N=C(C(F)(F)F)CC2(O)C(C)(C)C)c1 (stereo not drawn)	tim10-1 inh 46.0 | tim10-1 conf 34.1
COc1ccc(C(=O)c2c3ccc([N+](=O)[O-])cc3[n+]([O-])n2CCCC(N)=O)cc1	none
CSCC(C)N1CCC(CCC(=O)NC2CC2)CC1 (stereo not drawn)	none
Cn1c(N)c(C(=O)COC(=O)COc2cc(Cl)c(Cl)cc2Cl)c(=O)n(C)c1=O	none (no result: SKKanGAS inh)
COc1ccc(NC(=S)Nc2ccc(C)c(S(=O)(=O)N3CCCCC3)c2)cc1	none (no result: PfHsp90 set2)
COc1ccc(-c2cc(C)no2)cc1S(=O)(=O)N(C)c1ccc(C)cc1	tim10-1 inh 45 | tim10-1 conf inactive
Cc1ccc(CNc2nc(-c3cccnc3)nc3ccccc23)cc1	none
Cc1cc(C)nc(N/N=C/c2ccccc2OCc2ccccc2)n1	none
Cc1cc(C)nc(NC(=S)Nc2cccc(F)c2)c1	tim10-1 inh 40 | tim10-1 conf inactive
COc1ccc(OC)c(-c2cc(C(=O)Nc3c(C)nn(Cc4ccc(Cl)cc4)c3C)no2)c1	tim10-1 inh 43 (no result: PfHsp90 set2) | tim10-1 conf 32
COc1ccc(/C=C/C(=O)OCC(=O)NC2CC2)c(OC)c1	none (no result: SKKanGAS inh, PfHsp90 set2)
O=C(CSc1cccc(C(F)(F)F)c1)Nc1ccc(Cl)cc1Cl	none
O=C(CN1CCCC1)N1c2ccccc2Sc2ccccc21	none (no result: PfHsp90 set2)
C=CCN(c1ccccc1)S(=O)(=O)c1ccc(Cl)c(C(=O)OCC(=O)N(C)C2CCS(=O)(=O)C2)c1 (stereo not drawn)	none
O=C(Oc1ccc(Br)cc1C(=S)N1CCCCC1)c1cc([N+](=O)[O-])cc([N+](=O)[O-])c1	tim10-1 inh 51.1 | tim10-1 conf inactive
CCN(CC)C(=O)CSc1ncnc2sc(-c3ccccc3)cc12	tim10-1 inh 45.9 (no result: PfHsp90 set2) | tim10-1 conf inactive
CCC(CC)NC(=O)CN1CCN(S(=O)(=O)c2ccc(Br)s2)CC1	none (no result: SKKanGAS inh, PfHsp90 set2)
COc1ccc(-c2nc(CS(=O)CC(=O)NC3CCCc4ccccc43)c(C)o2)cc1OC (stereo not drawn)	none
Cc1cc(C)c(OCC(=O)Nc2ccccc2N2CCOCC2)c(C)c1	tim10-1 inh 46.5 (no result: PfHsp90 set2) | tim10-1 conf 32.5
CSc1ccc(CCNC(=O)c2cccc3c2C(=O)N(C2CCCCC2)C3)cc1	tim10-1 inh 41.9 | tim10-1 conf inactive
CCOC(=O)NNc1ccccc1	none
COc1ccc(CSCC(=O)Nc2ccc(S(=O)(=O)N3CCCCCC3)cc2)cc1	tim10-1 inh 42 | tim10-1 conf inactive
O=[N+]([O-])c1ccc2nc(C3CCCCC3)[nH]c2c1	none
Cc1csc(CNC(=O)c2cc(COc3c(C)cccc3C)on2)n1	none
COc1ccc(C(=O)Oc2ccc3c(c2)OCO3)cc1OC	tim10-1 inh 41.9 | tim10-1 conf inactive
CC(CCc1ccccc1)NC(=O)COC(=O)c1ccc(S(C)(=O)=O)c([N+](=O)[O-])c1 (stereo not drawn)	tim10-1 inh 46 | tim10-1 conf inactive
Cc1cc(C)nc(N(C#N)Cc2cccc3ccccc23)n1	tim10-1 inh 48.0 | tim10-1 conf 34.6
Cc1c(C(c2cccc(Br)c2)c2c(C)n(C)n(-c3ccccc3)c2=O)c(=O)n(-c2ccccc2)n1C	none
O=C(NCCN1CCOCC1)c1ccc(Cl)c([N+](=O)[O-])c1	none
CC(C)Nc1ncnc2c1cnn2Cc1ccc(Cl)cc1	tim10-1 inh 43 | tim10-1 conf inactive
CCC(C)Nc1ncnc2c1cnn2Cc1ccc(Cl)cc1 (stereo not drawn)	tim10-1 inh 43 | tim10-1 conf inactive
CCOC(=O)c1ccc(N2C(=O)CC(C(=O)OC)=C2C)cc1	tim10-1 inh 53.7 | tim10-1 conf 38.0
O=C(O)c1ccccc1N=Cc1c(O)n(-c2nccs2)c(=O)c2ccccc12	none
